Data taken from PubChem BioAssay AID1159580 (chemical genetic matrix, 2015).
The whole screen tested about 5,500 compounds, of which about 2,000 (36%) were called active. Inconclusive results (about 18%) are left out. No stated cut-off is given here; in the data, active means normalized growth mostly below about 0.91 (no sharp cut-off); inconclusive means no clear call, values can overlap the other calls; inactive means mostly above about 0.92. The list shows a part of the results.

Experiment: chemical genetic growth profiling, strain panel (AID 1159580);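 further: tested at 20 µM; growth read once vehicle control cultures reached saturation at 30 °C; 1 = growth at the plate median or of vehicle wells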
Settings: growth OD

Measured: normalized growth

C[C@]12C=CC(=O)C=C1CCC1C2C(=O)C[C@@]2(C)C1CC[C@]2(O)C(=O)CO (stereo partly specified)
inactive: S. cerevisiae deletion strains, locus YJR075W, strain HOC1, stronger effect = lower value 0.985 | S. cerevisiae deletion strains, locus YKL009W, strain mrt4, stronger effect = lower value 0.979 | S. cerevisiae deletion strains, locus YKL068W, stronger effect = lower value 0.989 | S. cerevisiae deletion strains, locus YKL085W, strain MDH1 (second series), stronger effect = lower value 0.998 | S. cerevisiae deletion strains, locus YKL085W, strain MDH1, stronger effect = lower value 0.998 | S. cerevisiae deletion strains, locus YKL160W, strain elf1, stronger effect = lower value 0.97 | S. cerevisiae deletion strains, locus YKL190W, strain CNB1, stronger effect = lower value 0.989 | S. cerevisiae deletion strains, locus YKR001C, strain vps1, stronger effect = lower value 0.995 | S. cerevisiae deletion strains, locus YKR026C, strain gcn3, stronger effect = lower value 0.997 | S. cerevisiae deletion strains, locus YKR091W, strain srl3, stronger effect = lower value 0.997 | S. cerevisiae deletion strains, locus YLL001W, strain dnm1, stronger effect = lower value 0.955 | S. cerevisiae deletion strains, locus YLL026W, stronger effect = lower value 0.986 | S. cerevisiae deletion strains, locus YLL041C, strain sdh2, stronger effect = lower value 0.994 | S. cerevisiae deletion strains, locus YLR027C, strain aat2, stronger effect = lower value 0.978 | S. cerevisiae deletion strains, locus YLR039C, strain RIC1, stronger effect = lower value 0.993 | S. cerevisiae deletion strains, locus YLR058C, strain SHM2, stronger effect = lower value 0.978 | S. cerevisiae deletion strains, locus YLR102C, strain apc9, stronger effect = lower value 0.99 | S. cerevisiae deletion strains, locus YLR113W, strain HOG1, stronger effect = lower value 1.03 | S. cerevisiae deletion strains, locus YLR221C, strain rsa3, stronger effect = lower value 1.01 | S. cerevisiae deletion strains, locus YLR258W, strain gsy2, stronger effect = lower value 1.02 | S. cerevisiae deletion strains, locus YLR262C, strain YPT6 (second series), stronger effect = lower value 0.986 | S. cerevisiae deletion strains, locus YLR262C, strain YPT6, stronger effect = lower value 0.968 | S. cerevisiae deletion strains, locus YLR268W, strain sec22, stronger effect = lower value 1.05 | S. cerevisiae deletion strains, locus YLR320W, strain mms22, stronger effect = lower value 0.985 | S. cerevisiae deletion strains, locus YLR330W, strain CHS5, stronger effect = lower value 0.998 | S. cerevisiae deletion strains, locus YLR342W, strain FKS1 (second series), stronger effect = lower value 1.01 | S. cerevisiae deletion strains, locus YLR342W, strain FKS1, stronger effect = lower value 0.978 | S. cerevisiae deletion strains, locus YLR357W, strain rsc2, stronger effect = lower value 0.992 | S. cerevisiae deletion strains, locus YLR370C, strain arc18, stronger effect = lower value 0.994 | S. cerevisiae deletion strains, locus YLR371W, strain rom2, stronger effect = lower value 0.974 | S. cerevisiae deletion strains, locus YLR384C, strain iki3, stronger effect = lower value 0.985 | S. cerevisiae deletion strains, locus YLR418C, strain cdc73, stronger effect = lower value 0.985 | S. cerevisiae deletion strains, locus YML016C, strain PPZ1, stronger effect = lower value 0.991 | S. cerevisiae deletion strains, locus YML032C, strain rad52, stronger effect = lower value 1.01 | S. cerevisiae deletion strains, locus YML120C, strain ndi1, stronger effect = lower value 0.986 | S. cerevisiae deletion strains, locus YML124C, strain tub3, stronger effect = lower value 0.983 | S. cerevisiae deletion strains, locus YMR058W, strain fet3, stronger effect = lower value 0.996 | S. cerevisiae deletion strains, locus YMR078C, strain ctf18, stronger effect = lower value 0.979 | S. cerevisiae deletion strains, locus YMR125W, strain sto1, stronger effect = lower value 0.987 | S. cerevisiae deletion strains, locus YMR129W, stronger effect = lower value 1 | S. cerevisiae deletion strains, locus YMR205C, strain PFK2, stronger effect = lower value 0.988 | S. cerevisiae deletion strains, locus YMR223W, strain ubp8, stronger effect = lower value 0.963 | S. cerevisiae deletion strains, locus YMR231W, strain pep5, stronger effect = lower value 1.02 | S. cerevisiae deletion strains, locus YMR263W, strain SAP30, stronger effect = lower value 0.992 | S. cerevisiae deletion strains, locus YMR307W, strain GAS1, stronger effect = lower value 0.991 | S. cerevisiae deletion strains, locus YNL067W, strain RPL9B, stronger effect = lower value 0.992 | S. cerevisiae deletion strains, locus YNL071W, strain lat1, stronger effect = lower value 1.01 | S. cerevisiae deletion strains, locus YNL153C, strain GIM3, stronger effect = lower value 0.99 | S. cerevisiae deletion strains, locus YNL183C, strain NPR1, stronger effect = lower value 0.986 | S. cerevisiae deletion strains, locus YNL209W, strain ssb2, stronger effect = lower value 1.01 | S. cerevisiae deletion strains, locus YNL233W, strain BNI4, stronger effect = lower value 0.997 | S. cerevisiae deletion strains, locus YNL248C, strain rpa49, stronger effect = lower value 1 | S. cerevisiae deletion strains, locus YNL250W, strain rad50, stronger effect = lower value 0.981 | S. cerevisiae deletion strains, locus YNL271C, strain bni1, stronger effect = lower value 0.999 | S. cerevisiae deletion strains, locus YNL298W, strain CLA4, stronger effect = lower value 0.982 | S. cerevisiae deletion strains, locus YNL307C, strain MCK1, stronger effect = lower value 0.998 | S. cerevisiae deletion strains, locus YNL322C, strain KRE1 (second series), stronger effect = lower value 0.998 | S. cerevisiae deletion strains, locus YNL322C, strain KRE1, stronger effect = lower value 0.994 | S. cerevisiae deletion strains, locus YNR049C, strain mso1, stronger effect = lower value 0.999 | S. cerevisiae deletion strains, locus YNR052C, strain pop2, stronger effect = lower value 0.995 | S. cerevisiae deletion strains, locus YOL006C, strain TOP1, stronger effect = lower value 0.938 | S. cerevisiae deletion strains, locus YOL012C, strain htz1 0.891 | S. cerevisiae deletion strains, locus YOL147C, strain pex11, stronger effect = lower value 0.999 | S. cerevisiae deletion strains, locus YOR001W, strain rrp6, stronger effect = lower value 0.976 | S. cerevisiae deletion strains, locus YOR061W, strain CKA2, stronger effect = lower value 0.963 | S. cerevisiae deletion strains, locus YOR069W, strain VPS5, stronger effect = lower value 0.997 | S. cerevisiae deletion strains, locus YOR070C, strain gyp1, stronger effect = lower value 1.01 | S. cerevisiae deletion strains, locus YOR080W, strain dia2, stronger effect = lower value 0.992 | S. cerevisiae deletion strains, locus YOR083W, strain WHI5, stronger effect = lower value 0.964 | S. cerevisiae deletion strains, locus YOR106W, strain vam3, stronger effect = lower value 0.993 | S. cerevisiae deletion strains, locus YOR136W, strain idh2, stronger effect = lower value 0.982 | S. cerevisiae deletion strains, locus YOR144C, strain elg1, stronger effect = lower value 0.985 | S. cerevisiae deletion strains, locus YOR184W, strain ser1, stronger effect = lower value 0.973 | S. cerevisiae deletion strains, locus YOR231W, strain MKK1, stronger effect = lower value 1.01 | S. cerevisiae deletion strains, locus YOR265W, strain rbl2, stronger effect = lower value 0.993 | S. cerevisiae deletion strains, locus YOR270C, strain vph1, stronger effect = lower value 1.02 | S. cerevisiae deletion strains, locus YOR290C, strain snf2, stronger effect = lower value 1.03 | S. cerevisiae deletion strains, locus YOR316C, strain cot1, stronger effect = lower value 0.985 | S. cerevisiae deletion strains, locus YPL051W, strain arl3, stronger effect = lower value 0.989 | S. cerevisiae deletion strains, locus YPL055C, strain LGE1, stronger effect = lower value 0.94 | S. cerevisiae deletion strains, locus YPL078C, strain atp4, stronger effect = lower value 0.955 | S. cerevisiae deletion strains, locus YPL106C, strain sse1, stronger effect = lower value 1.01 | S. cerevisiae deletion strains, locus YPL240C, strain hsp82, stronger effect = lower value 0.987 | S. cerevisiae deletion strains, locus YPL241C, strain CIN2, stronger effect = lower value 0.997 | S. cerevisiae deletion strains, locus YPL256C, strain CLN2, stronger effect = lower value 1.05 | S. cerevisiae deletion strains, locus YPR119W, strain clb2, stronger effect = lower value 0.982 | S. cerevisiae deletion strains, locus YPR141C, strain kar3, stronger effect = lower value 0.98 | S. cerevisiae deletion strains, locus YPR163C, strain tif3, stronger effect = lower value 0.986 | S. cerevisiae deletion strains, locus YPR167C, strain met16, stronger effect = lower value 0.996 | S. cerevisiae deletion strains, strain wtn01, stronger effect = lower value 0.992 | S. cerevisiae strains, strain wild type, stronger effect = lower value 0.986
